Measurements published in PubChem BioAssay.
Calls of active or inactive are those of the source. No rule for the calls is given here.

System: Aerobactin synthetase IucA (Klebsiella pneumoniae hvKP1)
Assay: Biochemical IucA enzyme inhibition primary screen of the Spectrum library (AID 1346200);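 also: 100% = wells without compound and 0% = wells lacking enzyme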
Conditions: malachite green pyrophosphate, A620, at 8 µM, stronger effect = lower value

Row | Structure (SMILES) | activity remaining
1 | C[C@]12C=CC(=O)C=C1CCC1C2[C@@H](O)C[C@@]2(C)C1CC[C@]2(O)C(=O)COP(=O)(O)O (stereo not given in full) | 117% (inactive)
2 | CC(=O)O[C@]1(C(C)=O)CCC2C3C=C(Cl)C4=CC(=O)[C@@H]5C[C@@H]5[C@]4(C)C3CC[C@@]21C (stereo not given in full) | 101% (inactive)
3 | CCCCCCOc1ccccc1C(N)=O | 96.8% (inactive)
4 | Cc1occc(=O)c1O | 102% (inactive)
5 | CC(=O)O[C@@H]1CC2C(C)(C)[C@H](O)CC[C@]2(C)C2CC[C@@]3(C)[C@H](c4ccoc4)OC(=O)C4OC43[C@@]21C (stereo not given in full) | 122% (inactive)
6 | CN1C(C)(C)CCCC1(C)C | 82.7% (inactive)
7 | COc1cc(C/C=C/c2ccccc2)c(OC)cc1O | 113% (inactive)
8 | O=c1c(O)cc([C@H]2Oc3cc(O)cc(O)c3C[C@H]2O)cc2c([C@H]3Oc4cc(O)cc(O)c4C[C@@H]3O)cc(O)c(O)c12 | 104% (inactive)
9 | CC(=O)O[C@H]1CC[C@]2(C)C3CC(=O)[C@]4(C)C(C(C)=O)=CCC4C3CC[C@H]2C1 (stereo not given in full) | 101% (inactive)
10 | Nc1ccc(C(=O)O)cc1 | 124% (inactive)
11 | CS(=O)(=O)OCCCCOS(C)(=O)=O | 79.2% (inactive)
12 | COc1ccc(/C=C/C(=O)c2ccc(O)cc2O)cc1OC | 93.4% (inactive)
13 | COc1ccc(C(C)=O)c(O)c1 | 83.8% (inactive)
14 | CC1CC(OC(=O)c2ccccc2O)CC(C)(C)C1 (stereo not given) | 110% (inactive)
15 | COc1cc([C@@H]2c3cc4c(cc3C(OC3O[C@@H]5COC(C)O[C@H]5[C@H](O)[C@H]3O)C3COC(=O)[C@@H]32)OCO4)cc(OC)c1O (stereo not given in full) | 102% (inactive)
16 | CC1=C2C(=CO[C@H](C)[C@H]2C)C(=O)C(C(=O)O)=C1O | 94.3% (inactive)
17 | C[C@]12CC[C@H](O)CC1=CCC1C2CC[C@]2(C)C(=O)CCC12 (stereo not given in full) | 103% (inactive)
18 | CCC[C@H](N[C@@H](C)C(=O)N1[C@H](C(=O)O)C[C@@H]2CCCC[C@@H]21)C(=O)OCC | 121% (inactive)

Row | Structure (SMILES) | activity remaining
19 | CC(C(=O)O)c1ccc(C(=O)c2cccs2)cc1 (stereo not given) | 104% (inactive)
20 | CCCCC(=O)O[C@]1(C(=O)CO)CCC2C3CCC4=CC(=O)CC[C@]4(C)C3[C@@H](O)C[C@@]21C (stereo not given in full) | 111% (inactive)
21 | Cc1cc2cc3c(C)cc(=O)oc3c(C)c2o1 | 117% (inactive)
22 | O=C(O)C1=C[C@@H](O)[C@@H](O)[C@H](O)C1 | 86.3% (inactive)
23 | CC1(C)OCC(C2OC(=O)C(O)=C2O)O1 (stereo not given) | 87.7% (inactive)
24 | CON=C1C[C@]2(C[C@@H]3C[C@@H](C/C=C(\C)C[C@@H](C)/C=C/C=C4\CO[C@@H]5[C@H](O)C(C)=C[C@@H](C(=O)O3)[C@]45O)O2)O[C@H](/C(C)=C/C(C)C)[C@H]1C | 93.8% (inactive)
25 | O=C(O)CCCN1C(=O)c2cccc3cccc(c23)C1=O | 110% (inactive)
26 | Cc1cc(OC(=O)c2c(C)cc(O)cc2O)cc(O)c1C(=O)O | 115% (inactive)
27 | CCC(=O)O[C@H]1[C@H](O[C@@H]2[C@@H](C)[C@H](O[C@H]3C[C@@](C)(OC)[C@@H](O)[C@H](C)O3)[C@@H](C)C(=O)O[C@H](CC)[C@@](C)(O)[C@H](O)[C@@H](C)C(=O)[C@H](C)C[C@@]2(C)O)O[C@H](C)C[C@@H]1N(C)C | 121% (inactive)
28 | CCC(C(N)=O)c1ccccc1 (stereo not given) | 119% (inactive)
29 | COC(=O)C1=CO[C@@H](O[C@@H]2O[C@H](CO)[C@@H](O)[C@H](O)[C@H]2O)[C@@H]2[C@@H](C)CC(=O)[C@]12O | 109% (inactive)
30 | CC1=C2[C@@H](CC1)[C@@H](C)CC[C@@H]2/C=C(\C)C(=O)O | 113% (inactive)
31 | CCN(CC)C(=O)c1cccc(C)c1 | 112% (inactive)
32 | CC(=O)O[C@@H]1CC2C(C)(C)[C@@H](O)CC[C@]2(C)C2CC[C@@]3(C)[C@H](c4ccoc4)OC(=O)[C@H]4O[C@]43[C@@]21C (stereo not given in full) | 124% (inactive)
33 | C=C1C(=O)[C@]23[C@H](O)[C@H]1CC[C@H]2[C@@]12COC3(O)[C@H](O)[C@@H]1C(C)(C)CC[C@@H]2O | 98.4% (inactive)
34 | O=c1oc2ccccc2cc1O | 110% (inactive)
35 | CN[C@H]1C[C@@H](N)[C@H](O)[C@@H](O[C@@H]2O[C@H](CO)[C@@H]3OC4(O[C@@H]3[C@@H]2O)O[C@H](C(N)CO)[C@H](O)[C@H](O)[C@H]4O)[C@@H]1O (stereo not given in full) | 122% (inactive)
